This is a sample that favours compounds with a hit; in the whole collection about 7.6% have one here.
MCF10A rereplic = induces DNA re-replication in MCF 10a normal breast cells | MCF 10A DNA re-replication, Hoechst nuclear intensity, 48 h | Potency, µM (titrated, usually from 46.1 µM), hits mostly activators | 350,000 tested, 2.9% active; note: nearly all actives have a fitted effect of over 50% in size
KCNH2 WT inh = KCNH2 (human, wildtype) channel inhibition; Q12809; U2OS, BacMam KCNH2, thallium flux FluxOr; stronger effect = lower value; activity change, % at 1.84 µM; 340,000 tested, 0.37% active; AID 720551;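 active = maximum activity change below -70%; inconclusive = maximum activity change between -70% and -50%; inactive = maximum activity change above -50%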
Target sequence (Q12809 whole entry, looked up): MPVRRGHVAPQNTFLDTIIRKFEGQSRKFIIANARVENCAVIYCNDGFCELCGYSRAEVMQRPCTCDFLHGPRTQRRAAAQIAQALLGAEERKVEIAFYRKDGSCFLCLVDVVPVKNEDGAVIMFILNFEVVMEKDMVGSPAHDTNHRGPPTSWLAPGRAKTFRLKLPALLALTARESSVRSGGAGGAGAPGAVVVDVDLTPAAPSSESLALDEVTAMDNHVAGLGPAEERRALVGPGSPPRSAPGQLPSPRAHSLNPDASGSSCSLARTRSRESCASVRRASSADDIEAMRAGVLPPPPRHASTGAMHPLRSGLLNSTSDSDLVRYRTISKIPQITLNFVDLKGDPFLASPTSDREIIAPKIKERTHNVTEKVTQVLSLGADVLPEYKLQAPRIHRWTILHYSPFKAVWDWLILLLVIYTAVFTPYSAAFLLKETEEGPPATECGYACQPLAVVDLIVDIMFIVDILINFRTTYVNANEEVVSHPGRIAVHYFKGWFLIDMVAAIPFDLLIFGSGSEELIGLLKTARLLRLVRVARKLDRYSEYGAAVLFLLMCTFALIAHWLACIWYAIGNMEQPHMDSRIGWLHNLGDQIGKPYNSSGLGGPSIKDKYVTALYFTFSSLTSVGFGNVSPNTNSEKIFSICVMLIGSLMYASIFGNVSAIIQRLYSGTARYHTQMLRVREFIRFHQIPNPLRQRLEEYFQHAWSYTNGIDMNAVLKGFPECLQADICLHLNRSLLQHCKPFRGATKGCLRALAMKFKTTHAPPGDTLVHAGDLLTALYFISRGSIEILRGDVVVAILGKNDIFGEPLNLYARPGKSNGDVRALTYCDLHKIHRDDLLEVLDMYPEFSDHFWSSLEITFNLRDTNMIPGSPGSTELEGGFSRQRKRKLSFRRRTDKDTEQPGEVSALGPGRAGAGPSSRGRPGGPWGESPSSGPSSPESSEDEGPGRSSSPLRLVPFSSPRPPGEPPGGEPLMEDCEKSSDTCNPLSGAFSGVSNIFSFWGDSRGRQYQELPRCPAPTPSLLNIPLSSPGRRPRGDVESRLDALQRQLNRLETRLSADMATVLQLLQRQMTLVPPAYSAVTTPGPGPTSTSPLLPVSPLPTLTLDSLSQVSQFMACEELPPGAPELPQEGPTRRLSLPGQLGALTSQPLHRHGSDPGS
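U2OS cells were transduced with wild-type KCNH2 virus (2.03 x 10^8 / mL) for 4 h at room temperature, then cultured overnight at 37 C. Thallium flux was read with FluxOr dye. Rate constants were normalized to DMSO controls.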
KB-V1 cytotox = kills drug-selected multidrug resistant KB-V1 cells. KB-V1 MDR cells viability, CellTiter-Glo, 72 h. Potency, µM (titrated, usually from 46.1 µM), actives largely listed as cytotoxic. AID 1347076. 400,000 tested, 3.4% active; note: nearly all actives have a fitted effect of over 60% in size
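Potencies derive from concentration-effect curves fitted to normalized luminescence (CellTiter-Glo) of KB-V1 cells treated for 72 h at 37 degrees C in phenol-red-free DMEM containing 10% FBS.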
KB-3-1 cytotox = KB-3-1 parental cell cytotoxicity | KB-3-1 viability, CellTiter-Glo ATP luminescence, 72 h | Potency, µM (highest dose often 46.1 µM), most hits filed as cytotoxic | 400,000 tested, 1.4% active; note: nearly all actives have a fitted effect of over 60% in size
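Parental KB-3-1 viability, qHTS format: 72 h compound exposure, 37 °C; CellTiter-Glo; media-only wells and DMSO plates as controls; concentration-effect fits on corrected data.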
KCNH2 3.1 block = inhibitors of human KCNH2 3.1 potassium channel isoform | AID 720553 | 340,000 tested, 0.95% active | activity change, % (tested at about 1.8 µM) | U2OS KCNH2 3.1, thallium flux FluxOr; stronger effect = lower value;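 active = maximum activity change below -70%; inconclusive = maximum activity change from -70% to -50%; inactive = maximum activity change above -50%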;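 note: thallium influx rate constant from kinetic fluorescence after stimulation buffer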
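Thallium flux read-out: FluxOr dye with Red40 quencher in HBSS/HEPES, 45 min at RT. Rate constants from kinetic reads were normalized to positive and negative DMSO controls. Cells: U2OS virally expressing the 3.1 isoform.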
SW480 rereplic = DNA re-replication induction in SW480 cells; Potency, µM (titrated, usually from 46.1 µM), hits mostly activators; SW480 DNA re-replication, Hoechst DNA content imaging, 48 h; 340,000 tested, 1.8% active; note: nearly all actives have a fitted effect of over 55% in size
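Readout is total intensity of Hoechst-stained nuclei, excited at 405 nm and collected at 500-530 nm. Compound treatment lasted 48 hr at 37 C in 5% CO2 before staining.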
Of the large screens only hits and unclear results are named; the others gave an inactive call. Unless noted, calls come from the whole dose curve; as a rule, active = well fitted curve in the direction sought with a large enough effect; inconclusive = small, poorly fitted or top-dose-only effect, or another doubt; inactive = no such curve, though single readings can be large; an effect the other way counts as inactive or inconclusive.

CCOC(=O)COc1ccc2nsnc2c1Cl	none
CC1=Nc2cc(C(=O)O)ccc2Sc2ccc(C)cc21	none
COc1cccc(NC(=O)Cn2c(=O)n(-c3ccccc3)c(=O)c3oc4ccccc4c32)c1	KB-V1 cytotox 21µM, KB-3-1 cytotox inconclusive
CCOC(=O)C1CCN(Cc2ccccc2C(F)(F)F)CC1	none
O=C(Nc1ccc(F)cc1)C(c1ccccc1OC(F)(F)F)N1CCN(C(=O)c2ccco2)CC1 (centres undefined)	KB-V1 cytotox inconclusive (no result: MCF10A rereplic, KCNH2 WT inh, KCNH2 3.1 block, SW480 rereplic)
COc1ccc(CNC(=O)CCC(=O)Nc2nnc(CC(C)C)s2)cc1	SW480 rereplic 2.9µM
Cc1nc(N2CCN(Cc3ccccc3)CC2)nc2c1C(=O)CC(C)C2 (centres undefined)	KB-V1 cytotox 21µM
CN(C(=O)COC(=O)c1n[nH]c(=O)c2ccccc12)c1ccccc1	none
C=CCNC(=O)c1cnn2c1NC(=C)C=C2C	KB-3-1 cytotox inconclusive (no result: MCF10A rereplic, KCNH2 WT inh, KCNH2 3.1 block, SW480 rereplic)
O=C(O)CNc1nc(NCc2ccc(Cl)cc2)ccc1[N+](=O)[O-]	none (no result: MCF10A rereplic, SW480 rereplic)
C=CCSC1=N/C(=C\c2cc(OCC)c(OC(C)=O)c([N+](=O)[O-])c2)C(=O)S1	none (no result: KCNH2 3.1 block)
Cc1cc2nn(-c3ccc(Cl)cc3)nc2cc1N	MCF10A rereplic 20.6µM, SW480 rereplic 23.1µM
CC1(C)CC(C(CCN(Cc2ccccc2)C(=O)c2ccco2)c2ccc(F)cc2)CCO1 (centres undefined)	MCF10A rereplic 8.2µM, KB-V1 cytotox 9.2µM, KB-3-1 cytotox inconclusive
O=C(c1ccc2c(c1)CCN2S(=O)(=O)c1ccc(Cl)cc1)N1CCN(c2ccccc2F)CC1	none (no result: MCF10A rereplic, KCNH2 WT inh, KCNH2 3.1 block, SW480 rereplic)
C[C@H](NC(=O)[C@H](Cc1ccccc1)n1c(=O)[nH]c2ccccc2c1=O)C(=O)N1CCC(C(=O)O)CC1	none
O=C(CCC(=O)Nc1cc(C(F)(F)F)ccc1Cl)N/N=C\c1cc([N+](=O)[O-])ccc1O	MCF10A rereplic inconclusive, SW480 rereplic 15µM
Cc1ccccc1-c1nc(SCc2cccnc2)c2c(=O)n(C)c(=O)n(C)c2n1	KCNH2 WT inh -256, KB-V1 cytotox inconclusive
COC(=O)c1ccc(NC(=O)COc2ccc3c(c2)OCO3)cc1	SW480 rereplic 0.41µM
CC(=O)c1c(C(C)=O)c(C)n(-c2cccc([N+](=O)[O-])c2)c1C	none
O=C(N/N=C/c1ccc(N2CCCCC2)o1)c1ccccc1[N+](=O)[O-]	MCF10A rereplic 5.8µM, SW480 rereplic 7.3µM
O=C(Nc1ccccc1)N1CCn2c(nc3ccccc32)C1	KB-V1 cytotox 23µM
O=C(CNC(=S)N(CCCN1CCOCC1)Cc1cccs1)NCc1ccccc1Cl	KCNH2 WT inh -113, KCNH2 3.1 block -123
COc1cc2c(cc1OC)C(COc1ccccc1OC)N(C(C)=O)CC2 (centres undefined)	none
Cc1ccc(-c2nn(C)c(=O)c3ccccc23)cc1CNC(=O)NC1CCCCC1	KCNH2 WT inh -142.4, KCNH2 3.1 block -165.6
Cc1cc(C)c2c(N)c(C(=O)Nc3ccccc3Br)sc2n1	MCF10A rereplic 5.8µM, SW480 rereplic 18µM
CCc1c(C)nc2cc(-c3ccc(OC)c(OC)c3)nn2c1NCC1CC1	MCF10A rereplic 20.6µM, KB-V1 cytotox 5.17µM, KB-3-1 cytotox inconclusive
CCOC(=O)N1CCN(c2c(NCc3ccc(F)cc3)c(=O)c2=O)CC1	MCF10A rereplic inconclusive, KB-3-1 cytotox 5.17µM, SW480 rereplic 3.26µM
C=CC(=O)Nc1cccc(Oc2ccnc(Nc3ccc(N4CCN(C)CC4)cc3)n2)c1	MCF10A rereplic 18µM, KB-3-1 cytotox inconclusive, SW480 rereplic inconclusive
O=C(CSc1nc(C2CC2)nc2sc3c(c12)CCCC3)NCc1ccco1	MCF10A rereplic 16.4µM
COc1ccccc1CCNC(=O)C(=O)NCC1OCCCN1S(=O)(=O)c1ccc(F)cc1C (centres undefined)	KB-V1 cytotox inconclusive
O=C(c1ccccc1)c1coc2c1C(=O)c1ccccc1C2=O	MCF10A rereplic inconclusive
Cc1[nH]c(C)c(S(=O)(=O)NCC(C)c2ccccc2)c1C(=O)N1CCCCC1 (centres undefined)	none
COc1ccc(C(O)c2nc(-c3cc(F)cc(F)c3)cs2)cc1 (centres undefined)	none (no result: MCF10A rereplic, KCNH2 WT inh, KCNH2 3.1 block, SW480 rereplic)
